# Out of some 39,000 compounds screened, about 3,300 (8.5%) were called active. This excerpt belongs to a sample that is enriched for actives.
# Test system: HepG2
# Test: cytotoxicity call (relative viability < 0.9)
# Details: 10 µM
row,SMILES,cytotoxicity call
1,Cc1ccc(S(=O)(=O)Nc2ccc3c(c2)C(=O)N([C@H](C)CO)C[C@H](C)[C@H](CN(C)Cc2ccc(Cl)c(Cl)c2)O3)cc1,active
2,C[C@H]1CN([C@@H](C)CO)C(=O)c2cc(-c3cccc(C(=O)N(C)C)c3)cnc2O[C@H]1CN(C)C(=O)Cc1ccccn1,inactive
3,Cc1ccc(S(=O)(=O)N(C)C[C@@H]2Oc3c(NS(=O)(=O)c4cccs4)cccc3C(=O)N([C@H](C)CO)C[C@@H]2C)cc1,active
4,C[C@@H]1CN([C@@H](C)CO)C(=O)c2cc(NC(=O)Nc3ccc(F)cc3)ccc2O[C@H]1CN(C)Cc1ccc(-c2ccccc2)cc1,active
5,C[C@@H]1CN([C@@H](C)CO)C(=O)Cc2cc(NS(=O)(=O)c3ccc(F)cc3)ccc2O[C@@H]1CN(C)Cc1ccncc1,inactive
6,O=C(C[C@@H]1CC[C@H]2[C@@H](COC[C@H](O)CN2C(=O)c2ccccn2)O1)NC1CCC1,inactive
7,C[C@@H]1CCCCO[C@@H](CN(C)S(=O)(=O)c2ccc(Cl)cc2)[C@@H](C)CN([C@H](C)CO)C(=O)c2cc(NC(=O)Cc3ccccc3)ccc2O1,inactive
8,C[C@@H]1CN([C@H](C)CO)C(=O)c2cc(NC(=O)Nc3ccc(C(F)(F)F)cc3)ccc2O[C@@H]1CN(C)Cc1ccncc1,inactive
9,C[C@H]1CN([C@@H](C)CO)C(=O)c2cccc(NC(=O)C3CCCCC3)c2O[C@@H]1CN(C)Cc1ccc(Oc2ccccc2)cc1,inactive
10,CN1CCN(C(=O)C[C@@H]2CC[C@H]3[C@@H](COc4ccc(NC(=O)C5CCOCC5)cc4C(=O)N3C)O2)CC1,inactive
11,CC(C)NC(=O)Nc1ccc2c(c1)C(=O)N([C@H](C)CO)C[C@H](C)[C@H](CN(C)S(=O)(=O)c1cccs1)O2,inactive
12,Cc1ccc(S(=O)(=O)Nc2ccc3c(c2)C(=O)N([C@@H](C)CO)C[C@H](C)[C@H](CN(C)C(=O)Nc2c(C)noc2C)OCCCC[C@@H](C)O3)cc1,inactive
13,CC[C@@H]1OC(=O)C[C@@H](O)[C@H](C)[C@@H](O[C@@H]2O[C@H](C)[C@@H](O)[C@H](N(C)C)[C@H]2O)[C@@H](CCN2C[C@H](C)C[C@H](C)C2)C[C@@H](C)C(=O)/C=C/C(C)=C\[C@@H]1CO[C@@H]1O[C@H](C)[C@@H](O)[C@@H](OC)[C@H]1OC,inactive
14,Nc1nnc(C(=O)N2CCCCC2)[nH]1,inactive
15,C[C@@H]1CCCCO[C@@H](CN(C)C(=O)Nc2cccc3ccccc23)[C@@H](C)CN([C@H](C)CO)C(=O)c2cc(NC(=O)CCC(F)(F)F)ccc2O1,inactive
16,C[C@@H]1CN([C@H](C)CO)C(=O)Cc2cc(NS(=O)(=O)c3ccc(F)cc3)ccc2O[C@@H]1CN(C)S(=O)(=O)c1cn(C)cn1,inactive
17,C[C@H](CO)N1C[C@H](C)[C@@H](CN(C)Cc2ccc3c(c2)OCO3)Oc2ccc(NC(=O)CCN3CCOCC3)cc2CC1=O,inactive
18,Oc1c(Br)cc(Br)c2cccnc12,active
19,COc1ccc(NC(=O)Nc2cccc3c2O[C@@H](CN(C)Cc2ccc(C(F)(F)F)cc2)[C@@H](C)CN([C@H](C)CO)C3=O)cc1,inactive
20,CN1CCN(C(=O)C[C@H]2CC[C@@H]3[C@@H](COc4ccc(NC(=O)c5ccc(F)c(F)c5)cc4C(=O)N3C)O2)CC1,inactive
21,Cc1ccc(S(N)(=O)=O)cc1,inactive
22,COc1ccc(CCN2C(=O)[C@@]3(c4ccc([N+](=O)[O-])cc4)CC(=O)N(C4CCCCC4)[C@@H]3c3ccc(CO)cc32)cc1,inactive
23,COc1ccc(S(=O)(=O)Nc2ccc3c(c2)C(=O)N([C@@H](C)CO)C[C@@H](C)[C@@H](CN(C)Cc2ccc(-c4ccccc4)cc2)O3)cc1,active
24,C[C@@H]1CCCCO[C@@H](CN(C)C(=O)Nc2cccc3ccccc23)[C@H](C)CN([C@@H](C)CO)C(=O)c2cc(NC(=O)CCC(F)(F)F)ccc2O1,inactive

row,SMILES,cytotoxicity call
1,C[C@H](CO)N1C[C@H](C)[C@@H](CN(C)C(=O)Nc2ccc3c(c2)OCO3)Oc2cc(C#Cc3cccnc3)ccc2S1(=O)=O,inactive
2,C[C@@H]1CCCCO[C@@H](CN(C)C(=O)Nc2ccccc2)[C@H](C)CN([C@@H](C)CO)C(=O)c2cc(NC(=O)Nc3ccccc3)ccc2O1,inactive
3,C[C@H](CO)N1C[C@H](C)[C@@H](CN(C)Cc2ccc3c(c2)OCO3)OCCCC[C@H](C)Oc2ccc(NC(=O)NC3CCCCC3)cc2C1=O,inactive
4,O=c1nc(Nc2ccccc2)cn[nH]1,inactive
5,C[C@H](CO)N1C[C@H](C)[C@@H](CN(C)S(=O)(=O)c2ccc(Cl)cc2)Oc2ccc(NC(=O)Cn3cnnn3)cc2C1=O,inactive
6,CO[C@H]1CN(C)C(=O)c2cc(NS(=O)(=O)c3cn(C)cn3)ccc2OC[C@@H](C)N(CC2CC2)C[C@@H]1C,inactive
7,C[C@H](CO)N1C[C@H](C)[C@H](CN(C)C(=O)Nc2ccc3c(c2)OCO3)OCCCC[C@H](C)Oc2ccc(NC(=O)Nc3ccccc3)cc2C1=O,inactive
8,CCN(CC)C(=S)SSC(=S)N(CC)CC,active
9,O=C(N[C@@H]1CC[C@@H](CCn2cc(C3(O)CCCC3)nn2)O[C@H]1CO)C1CCOCC1,inactive
10,O=C(C[C@H]1C[C@@H]2c3cc(NS(=O)(=O)c4ccc(F)cc4)ccc3O[C@@H]2[C@@H](CO)O1)NCc1ccc(Oc2ccccc2)cc1,active
11,COc1ccc(NC(=O)Nc2ccc3c(c2)[C@@H]2C[C@@H](CC(=O)N4CCN(C)CC4)O[C@@H](CO)[C@@H]2O3)cc1,inactive
12,Cc1noc(C)c1NC(=O)N(C)C[C@H]1Oc2ccc(NS(C)(=O)=O)cc2CC(=O)N([C@@H](C)CO)C[C@@H]1C,inactive
13,C[C@H]1CN([C@@H](C)CO)C(=O)c2cc(NS(=O)(=O)c3ccc(F)cc3)ccc2O[C@@H]1CN(C)Cc1ccc(Cl)c(Cl)c1,active
14,C[C@@H]1CN([C@H](C)CO)C(=O)c2cccc(NC(=O)Nc3ccc(F)cc3)c2O[C@H]1CN(C)C(=O)Nc1ccc(C(F)(F)F)cc1,inactive
15,CC1C(=O)OC2C1CCC1(C)CCC(=O)C(C)C21 (stereo unspecified),inactive
16,COc1ccc2c3c([nH]c2c1)[C@H](CO)N(Cc1ccc(cc1)Cl)C[C@]13CCN(CC1)Cc1nccs1,inactive
17,C[C@@H]1CN([C@@H](C)CO)C(=O)c2cc(NC(=O)Nc3ccc(C(F)(F)F)cc3)ccc2O[C@@H]1CN(C)C(=O)NC1CCCCC1,active
18,CNC[C@@H]1OCCCC[C@@H](C)Oc2ccc(NC(=O)CCCN(C)C)cc2C(=O)N([C@H](C)CO)C[C@H]1C,inactive
19,COc1ccc(NC(=O)Nc2ccc3c(c2)C(=O)N([C@@H](C)CO)C[C@H](C)[C@@H](CN(C)Cc2ccccc2)OCCCC[C@@H](C)O3)cc1,inactive
20,COc1ccc(S(=O)(=O)Nc2ccc3c(c2)[C@@H]2C[C@H](CC(=O)NCC4CC4)O[C@@H](CO)[C@@H]2O3)cc1,inactive
21,C=CCN(Cc1ccccc1)C(=O)[C@@H]1N(c2c(Cl)cccc2CO)C(=O)[C@@H]2[C@H](C(=O)O)[C@@H]3C=C[C@@]21O3,inactive
22,C[C@@H]1CN([C@H](C)CO)C(=O)c2cc(NC(=O)Nc3ccc4c(c3)OCO4)ccc2O[C@@H]1CN(C)S(C)(=O)=O,inactive
23,O=c1cc(-c2cccc(O)c2)oc2ccc(O)cc12,inactive
24,COc1ccc(CN(C)C[C@H]2Oc3ccc(NC(=O)Nc4cccc5ccccc45)cc3CC(=O)N([C@@H](C)CO)C[C@H]2C)cc1,active

row,SMILES,cytotoxicity call
1,C[C@H]1CN([C@@H](C)CO)C(=O)Cc2cc(NC(=O)Nc3ccc(F)cc3)ccc2O[C@@H]1CN(C)Cc1ccc(C(=O)Nc2ccccc2N)cc1,inactive
2,CCC(=C(CC)c1ccc(O)cc1)c1ccc(O)cc1,active
3,C[C@H]1CN([C@@H](C)CO)C(=O)c2c(c3ccccc3n2C)-c2ccccc2CO[C@H]1CN(C)Cc1cccc(F)c1,inactive
4,NC(=O)NS(=O)(=O)c1ccc(N)cc1,inactive
5,C[C@H]1CCCCO[C@H](CN(C)CC2CCCCC2)[C@@H](C)CN([C@@H](C)CO)C(=O)c2cc(NC(=O)Nc3ccc(F)cc3)ccc2O1,active
6,C[C@@H]1CN([C@H](C)CO)C(=O)c2cc(NC(=O)Nc3ccc(C(F)(F)F)cc3)ccc2O[C@@H]1CN(C)C(=O)Nc1ccc2c(c1)OCO2,inactive
7,COc1ccc(NC(=O)Nc2ccc3c(c2)C(=O)N([C@@H](C)CO)C[C@H](C)[C@@H](CN(C)C(=O)Nc2c(C)noc2C)OCCCC[C@H](C)O3)cc1,inactive
8,Cc1ccc(S(=O)(=O)N[C@@H]2CC[C@@H](CC(=O)N3CCC(Cc4ccccc4)CC3)O[C@@H]2CO)cc1,inactive
9,OCCN1CCN(c2ncnc3c2ncn3[C@H]2CN(Cc3cccc(C(F)(F)F)c3)C[C@@H](CO)O2)CC1,inactive
10,C[C@@H]1CCCCO[C@@H](CN(C)CC2CCCCC2)[C@@H](C)CN([C@H](C)CO)C(=O)c2cc(NC(=O)Nc3ccc(F)cc3)ccc2O1,inactive
11,C[C@@H]1CCCCO[C@H](CN(C)Cc2ccc(C(F)(F)F)cc2)[C@@H](C)CN([C@@H](C)CO)C(=O)c2cc(NS(=O)(=O)c3ccccc3)ccc2O1,inactive
12,COC(=O)c1cn(CC(N)=O)c2ccccc12,inactive
13,COc1ccccc1OC[C@@H](O)CO,inactive
14,O=C(O)Cc1ccc(O)c(O)c1,inactive
15,COc1ccc(NC(=O)N(C)C[C@H]2OCCCC[C@H](C)Oc3ccc(NS(=O)(=O)c4ccc(F)cc4)cc3C(=O)N([C@H](C)CO)C[C@@H]2C)cc1,inactive
16,Nc1nc(=O)c2c([nH]1)NCC(CNc1ccc(C(=O)NC(CCC(=O)O)C(=O)O)cc1)=N2 (stereo unspecified),inactive
17,COc1ccccc1O[C@@H](C)C(=O)NN,inactive
18,COc1cccc(NC(=O)N(C)C[C@H]2Oc3cc(C#Cc4ccncc4)ccc3S(=O)(=O)N([C@@H](C)CO)C[C@H]2C)c1,active
19,COCCNC(=O)C[C@H]1CC[C@H]2[C@@H](COC[C@H](O)CN2C(=O)Nc2ccccc2OC)O1,inactive
20,C[C@@H]1CCCCO[C@@H](CN(C)Cc2ccc(C(=O)O)cc2)[C@H](C)CN([C@@H](C)CO)C(=O)c2cc(NC(=O)c3ccccc3)ccc2O1,inactive
21,C[C@@H]1CN([C@@H](C)CO)C(=O)Cc2cc(NC(=O)Nc3cccc4ccccc34)ccc2O[C@@H]1CN(C)Cc1ccncc1,active
22,C[C@@H]1CN([C@@H](C)CO)C(=O)c2cc(-c3ccc(C#N)cc3)cnc2O[C@H]1CN(C)C(=O)Nc1ccc(C(F)(F)F)cc1,inactive
23,C/N=C1/S[C@@H]2CS(=O)(=O)C[C@@H]2N1C,inactive

# Reference: the antibiotic and cytotoxicity screens of Wong et al. (2023)
